The supplement of paper PMC11732987, “Enantioselective OTUD7B fragment discovery through chemoproteomics screening and high-throughput optimisation” (Communications Chemistry, 2025)
A number with no mark means an inactive call.

Key:
Assay in all cases: log2 ratio of Biotin-Ahx-Ub-VS probe labelling (fragment/DMSO); higher = less target engagement (more negative = stronger competition), active = hit call of the paper (q ≤ 0.05, log2 ratio ≤ -1)
Details in all cases: compound concentration: 200 uM; treatment time: 3 h
USP42 = molecular target: T1, USP42 (UniProt Q9H9J4)
T1 sequence (whole entry): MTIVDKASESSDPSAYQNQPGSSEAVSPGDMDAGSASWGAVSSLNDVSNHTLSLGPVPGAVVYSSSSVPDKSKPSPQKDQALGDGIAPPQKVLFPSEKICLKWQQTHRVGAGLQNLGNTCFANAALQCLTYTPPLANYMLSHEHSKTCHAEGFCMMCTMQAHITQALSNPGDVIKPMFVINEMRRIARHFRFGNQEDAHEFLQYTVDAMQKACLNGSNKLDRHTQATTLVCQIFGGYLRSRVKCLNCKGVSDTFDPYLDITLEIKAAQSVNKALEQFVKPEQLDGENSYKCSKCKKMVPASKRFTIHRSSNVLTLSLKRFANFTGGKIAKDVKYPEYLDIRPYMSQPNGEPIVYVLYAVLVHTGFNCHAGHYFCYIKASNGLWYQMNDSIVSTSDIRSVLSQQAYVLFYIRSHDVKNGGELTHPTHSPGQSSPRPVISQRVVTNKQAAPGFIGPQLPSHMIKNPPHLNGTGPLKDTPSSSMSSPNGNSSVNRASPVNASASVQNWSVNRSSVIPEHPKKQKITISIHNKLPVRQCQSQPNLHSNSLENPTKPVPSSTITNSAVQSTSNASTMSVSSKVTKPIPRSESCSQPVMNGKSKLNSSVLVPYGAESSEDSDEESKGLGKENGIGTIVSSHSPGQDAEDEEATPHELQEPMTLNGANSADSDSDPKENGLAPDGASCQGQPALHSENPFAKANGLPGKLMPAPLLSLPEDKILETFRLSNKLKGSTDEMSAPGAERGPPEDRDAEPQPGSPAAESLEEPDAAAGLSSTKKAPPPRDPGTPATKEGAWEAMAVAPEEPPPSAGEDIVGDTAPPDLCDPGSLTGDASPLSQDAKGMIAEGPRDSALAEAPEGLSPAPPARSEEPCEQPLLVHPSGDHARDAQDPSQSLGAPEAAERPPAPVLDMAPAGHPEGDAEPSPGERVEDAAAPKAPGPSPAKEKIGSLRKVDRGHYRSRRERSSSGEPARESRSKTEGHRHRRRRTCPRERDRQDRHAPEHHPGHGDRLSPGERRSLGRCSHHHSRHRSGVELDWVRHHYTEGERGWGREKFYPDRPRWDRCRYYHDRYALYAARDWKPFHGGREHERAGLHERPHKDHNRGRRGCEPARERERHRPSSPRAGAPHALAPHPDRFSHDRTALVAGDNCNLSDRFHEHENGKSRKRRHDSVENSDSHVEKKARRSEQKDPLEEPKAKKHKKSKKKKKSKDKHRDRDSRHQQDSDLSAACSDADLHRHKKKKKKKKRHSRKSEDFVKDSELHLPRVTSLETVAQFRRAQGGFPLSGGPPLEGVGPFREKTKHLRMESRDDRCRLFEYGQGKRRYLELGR
Summary of the method: (§1)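 Labelled DUBs were enriched with NeutrAvidin, digested with LysC and trypsin, and run by diaPASEF LC-MS/MS. The labelling used Biotin-Ahx-Ub-VS at 0.5 µM final for 1 h on HEK293T lysate (495 µg per sample) previously treated in triplicate with fragment at 200 µM or vehicle for 3 h. Values are average log2 fragment/vehicle ratios by unpaired t-test on global-median-normalised Spectronaut quantities of proteins with ≥2 unique peptides.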

USP46 = USP46 (UniProt P62068)
Sequence of USP46 (P62068 whole entry): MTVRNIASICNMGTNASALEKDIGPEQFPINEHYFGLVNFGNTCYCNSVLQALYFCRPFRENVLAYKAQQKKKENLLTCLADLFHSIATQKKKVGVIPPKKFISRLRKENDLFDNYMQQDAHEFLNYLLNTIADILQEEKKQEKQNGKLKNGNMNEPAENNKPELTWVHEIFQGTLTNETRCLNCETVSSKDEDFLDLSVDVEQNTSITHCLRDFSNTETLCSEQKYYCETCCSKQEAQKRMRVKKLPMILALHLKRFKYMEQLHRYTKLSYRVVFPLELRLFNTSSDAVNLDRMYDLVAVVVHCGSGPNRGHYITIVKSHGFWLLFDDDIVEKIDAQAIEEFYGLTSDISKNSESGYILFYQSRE
Summary of the method: as §1

USP47 = molecular target: T2, USP47 (UniProt Q96K76)
T2 sequence (whole entry): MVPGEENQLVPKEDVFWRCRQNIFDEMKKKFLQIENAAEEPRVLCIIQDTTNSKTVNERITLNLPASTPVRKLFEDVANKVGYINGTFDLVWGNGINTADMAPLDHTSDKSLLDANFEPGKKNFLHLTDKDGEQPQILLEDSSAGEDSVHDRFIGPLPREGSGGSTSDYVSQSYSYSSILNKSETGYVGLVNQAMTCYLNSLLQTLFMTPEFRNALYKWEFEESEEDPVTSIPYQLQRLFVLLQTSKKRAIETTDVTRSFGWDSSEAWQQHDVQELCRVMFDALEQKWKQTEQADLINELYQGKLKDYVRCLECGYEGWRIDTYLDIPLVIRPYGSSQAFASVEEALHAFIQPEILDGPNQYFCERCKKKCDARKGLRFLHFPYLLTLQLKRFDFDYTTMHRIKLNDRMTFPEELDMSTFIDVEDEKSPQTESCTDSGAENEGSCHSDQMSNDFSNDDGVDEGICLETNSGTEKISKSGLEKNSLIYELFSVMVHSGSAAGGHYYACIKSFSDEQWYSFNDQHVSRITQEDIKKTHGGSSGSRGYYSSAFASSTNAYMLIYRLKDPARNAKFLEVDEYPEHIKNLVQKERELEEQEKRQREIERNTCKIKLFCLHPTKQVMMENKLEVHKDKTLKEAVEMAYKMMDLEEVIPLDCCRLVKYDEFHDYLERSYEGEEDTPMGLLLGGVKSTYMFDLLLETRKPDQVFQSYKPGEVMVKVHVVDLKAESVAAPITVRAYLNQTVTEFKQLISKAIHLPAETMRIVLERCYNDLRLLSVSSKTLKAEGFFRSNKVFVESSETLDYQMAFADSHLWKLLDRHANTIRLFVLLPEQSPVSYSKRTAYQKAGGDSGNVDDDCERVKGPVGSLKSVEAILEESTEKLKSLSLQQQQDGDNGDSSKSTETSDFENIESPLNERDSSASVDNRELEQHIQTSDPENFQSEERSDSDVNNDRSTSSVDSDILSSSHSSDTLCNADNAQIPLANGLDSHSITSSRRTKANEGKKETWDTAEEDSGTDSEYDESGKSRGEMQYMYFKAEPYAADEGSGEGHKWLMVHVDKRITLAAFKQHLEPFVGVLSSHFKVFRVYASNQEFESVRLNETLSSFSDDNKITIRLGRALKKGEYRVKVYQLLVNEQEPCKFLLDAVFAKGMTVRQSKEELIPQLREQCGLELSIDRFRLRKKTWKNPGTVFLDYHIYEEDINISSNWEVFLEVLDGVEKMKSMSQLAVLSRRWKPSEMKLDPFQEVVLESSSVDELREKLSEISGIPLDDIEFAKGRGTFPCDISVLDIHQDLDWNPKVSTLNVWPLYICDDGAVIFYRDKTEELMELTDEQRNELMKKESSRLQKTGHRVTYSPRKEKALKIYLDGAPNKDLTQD
Summary of the method: as §1

USP48 = molecular target: T3, USP48 (UniProt Q86UV5)
T3 sequence (whole entry): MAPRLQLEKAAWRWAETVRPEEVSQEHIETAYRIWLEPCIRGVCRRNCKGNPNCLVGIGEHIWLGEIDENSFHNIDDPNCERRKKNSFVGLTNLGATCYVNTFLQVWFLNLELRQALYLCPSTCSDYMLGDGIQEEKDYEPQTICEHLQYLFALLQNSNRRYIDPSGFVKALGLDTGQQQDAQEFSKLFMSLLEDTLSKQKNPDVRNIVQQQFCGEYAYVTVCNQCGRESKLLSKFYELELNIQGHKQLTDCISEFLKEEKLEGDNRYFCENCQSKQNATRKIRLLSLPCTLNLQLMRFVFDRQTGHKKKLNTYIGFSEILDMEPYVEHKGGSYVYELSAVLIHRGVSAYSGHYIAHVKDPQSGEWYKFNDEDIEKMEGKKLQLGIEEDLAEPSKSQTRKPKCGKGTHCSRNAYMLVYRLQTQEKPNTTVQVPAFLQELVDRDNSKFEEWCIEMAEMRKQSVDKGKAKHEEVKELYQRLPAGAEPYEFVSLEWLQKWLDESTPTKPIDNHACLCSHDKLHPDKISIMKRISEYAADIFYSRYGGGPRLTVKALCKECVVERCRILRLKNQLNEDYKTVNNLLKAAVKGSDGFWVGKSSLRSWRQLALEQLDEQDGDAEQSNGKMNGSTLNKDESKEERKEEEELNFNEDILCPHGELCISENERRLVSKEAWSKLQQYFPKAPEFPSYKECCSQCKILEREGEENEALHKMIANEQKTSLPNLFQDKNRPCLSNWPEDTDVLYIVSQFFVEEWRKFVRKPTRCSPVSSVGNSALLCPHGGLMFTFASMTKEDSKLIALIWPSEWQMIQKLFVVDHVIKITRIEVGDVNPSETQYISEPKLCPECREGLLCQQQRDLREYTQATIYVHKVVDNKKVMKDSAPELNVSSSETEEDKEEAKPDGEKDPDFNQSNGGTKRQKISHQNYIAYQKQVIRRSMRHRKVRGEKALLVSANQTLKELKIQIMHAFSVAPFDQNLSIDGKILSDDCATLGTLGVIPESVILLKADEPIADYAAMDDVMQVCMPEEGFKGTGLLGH
Summary of the method: as §1

USP5 = molecular target: T4, USP5 (UniProt P45974)
T4 sequence (whole entry): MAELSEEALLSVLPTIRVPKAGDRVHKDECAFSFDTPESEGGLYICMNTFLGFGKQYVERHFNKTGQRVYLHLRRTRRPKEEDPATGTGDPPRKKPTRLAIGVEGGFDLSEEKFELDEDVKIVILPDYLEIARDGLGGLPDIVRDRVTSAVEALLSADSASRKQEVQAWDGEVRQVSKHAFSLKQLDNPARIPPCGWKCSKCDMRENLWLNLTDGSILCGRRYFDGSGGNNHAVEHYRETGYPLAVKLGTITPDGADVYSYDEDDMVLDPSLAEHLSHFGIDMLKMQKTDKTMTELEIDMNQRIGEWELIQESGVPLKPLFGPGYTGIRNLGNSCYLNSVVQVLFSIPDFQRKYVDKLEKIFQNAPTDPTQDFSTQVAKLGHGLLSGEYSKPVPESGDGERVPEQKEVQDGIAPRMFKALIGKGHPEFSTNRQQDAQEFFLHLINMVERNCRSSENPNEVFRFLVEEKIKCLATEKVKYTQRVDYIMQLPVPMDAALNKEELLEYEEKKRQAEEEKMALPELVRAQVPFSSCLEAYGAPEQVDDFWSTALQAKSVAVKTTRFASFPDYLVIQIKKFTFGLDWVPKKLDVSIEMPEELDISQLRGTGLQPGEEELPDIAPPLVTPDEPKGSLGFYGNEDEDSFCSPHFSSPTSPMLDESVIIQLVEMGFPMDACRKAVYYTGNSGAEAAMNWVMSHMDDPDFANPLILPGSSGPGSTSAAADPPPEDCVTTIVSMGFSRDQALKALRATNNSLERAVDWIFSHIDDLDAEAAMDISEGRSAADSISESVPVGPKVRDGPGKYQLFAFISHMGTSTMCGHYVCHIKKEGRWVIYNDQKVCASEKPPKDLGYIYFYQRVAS
Summary of the method: as §1

USP54 = USP54 (UniProt Q70EL1)
Summary of the method: as §1

USP7 = USP7 (UniProt Q93009)
Sequence of USP7 (Q93009 whole entry, looked up): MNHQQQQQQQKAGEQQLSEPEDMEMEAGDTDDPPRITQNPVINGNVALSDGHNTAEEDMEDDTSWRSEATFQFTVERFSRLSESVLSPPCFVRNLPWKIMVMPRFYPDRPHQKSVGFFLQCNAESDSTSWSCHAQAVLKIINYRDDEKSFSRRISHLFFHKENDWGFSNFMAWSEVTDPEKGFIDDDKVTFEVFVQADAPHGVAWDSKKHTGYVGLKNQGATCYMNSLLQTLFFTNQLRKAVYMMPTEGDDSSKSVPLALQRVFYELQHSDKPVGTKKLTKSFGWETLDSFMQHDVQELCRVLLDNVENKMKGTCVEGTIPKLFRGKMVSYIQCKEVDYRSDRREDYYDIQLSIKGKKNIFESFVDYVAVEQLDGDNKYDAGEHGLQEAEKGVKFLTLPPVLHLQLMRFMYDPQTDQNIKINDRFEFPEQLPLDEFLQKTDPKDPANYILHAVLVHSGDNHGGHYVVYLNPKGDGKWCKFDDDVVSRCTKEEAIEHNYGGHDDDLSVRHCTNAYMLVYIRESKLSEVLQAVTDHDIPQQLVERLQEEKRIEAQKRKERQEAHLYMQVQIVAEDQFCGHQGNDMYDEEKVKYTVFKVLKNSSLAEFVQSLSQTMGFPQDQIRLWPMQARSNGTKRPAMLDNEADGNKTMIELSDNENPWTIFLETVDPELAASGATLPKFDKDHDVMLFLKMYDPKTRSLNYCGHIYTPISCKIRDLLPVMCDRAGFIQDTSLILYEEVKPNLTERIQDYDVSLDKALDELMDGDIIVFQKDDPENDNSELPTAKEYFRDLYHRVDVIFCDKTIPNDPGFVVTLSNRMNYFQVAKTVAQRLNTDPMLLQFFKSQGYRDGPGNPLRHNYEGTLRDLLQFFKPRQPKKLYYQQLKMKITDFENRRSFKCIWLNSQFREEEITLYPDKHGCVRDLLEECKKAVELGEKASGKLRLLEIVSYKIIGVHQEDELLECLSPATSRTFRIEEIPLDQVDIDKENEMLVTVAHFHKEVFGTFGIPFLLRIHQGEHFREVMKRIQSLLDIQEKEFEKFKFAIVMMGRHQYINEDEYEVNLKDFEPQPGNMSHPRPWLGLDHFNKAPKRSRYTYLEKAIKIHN
Summary of the method: as §1

USP8 = molecular target: T5, USP8 (UniProt P40818)
T5 sequence (whole entry): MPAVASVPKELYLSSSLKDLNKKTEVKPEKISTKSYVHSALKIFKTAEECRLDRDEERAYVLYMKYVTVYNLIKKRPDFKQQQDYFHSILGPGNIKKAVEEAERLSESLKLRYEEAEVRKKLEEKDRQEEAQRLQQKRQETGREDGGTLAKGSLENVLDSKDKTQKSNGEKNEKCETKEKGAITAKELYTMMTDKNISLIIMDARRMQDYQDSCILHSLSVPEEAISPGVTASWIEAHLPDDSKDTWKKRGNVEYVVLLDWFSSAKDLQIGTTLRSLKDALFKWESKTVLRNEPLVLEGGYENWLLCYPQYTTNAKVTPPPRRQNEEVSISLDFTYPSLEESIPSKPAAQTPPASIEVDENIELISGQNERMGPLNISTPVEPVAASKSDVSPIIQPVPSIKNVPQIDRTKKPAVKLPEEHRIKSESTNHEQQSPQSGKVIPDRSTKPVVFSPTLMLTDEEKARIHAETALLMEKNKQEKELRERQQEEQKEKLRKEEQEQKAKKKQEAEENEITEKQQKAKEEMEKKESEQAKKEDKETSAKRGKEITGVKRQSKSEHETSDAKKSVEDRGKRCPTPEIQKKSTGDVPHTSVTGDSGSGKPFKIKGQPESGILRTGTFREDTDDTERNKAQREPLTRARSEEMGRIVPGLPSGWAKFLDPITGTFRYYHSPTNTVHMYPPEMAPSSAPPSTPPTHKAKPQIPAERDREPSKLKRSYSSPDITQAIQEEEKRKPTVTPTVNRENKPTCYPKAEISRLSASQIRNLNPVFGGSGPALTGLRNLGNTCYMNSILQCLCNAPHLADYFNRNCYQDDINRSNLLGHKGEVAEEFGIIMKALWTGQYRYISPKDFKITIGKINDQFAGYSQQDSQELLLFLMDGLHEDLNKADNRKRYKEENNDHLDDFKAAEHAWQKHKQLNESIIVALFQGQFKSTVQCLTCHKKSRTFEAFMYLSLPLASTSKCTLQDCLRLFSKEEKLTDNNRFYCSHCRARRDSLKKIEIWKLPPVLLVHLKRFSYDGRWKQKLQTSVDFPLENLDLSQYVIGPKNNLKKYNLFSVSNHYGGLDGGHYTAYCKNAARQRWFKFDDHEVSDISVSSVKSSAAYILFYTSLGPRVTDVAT
Summary of the method: as §1

USP9X = USP9X (UniProt Q93008)
Sequence of USP9X (Q93008 whole entry): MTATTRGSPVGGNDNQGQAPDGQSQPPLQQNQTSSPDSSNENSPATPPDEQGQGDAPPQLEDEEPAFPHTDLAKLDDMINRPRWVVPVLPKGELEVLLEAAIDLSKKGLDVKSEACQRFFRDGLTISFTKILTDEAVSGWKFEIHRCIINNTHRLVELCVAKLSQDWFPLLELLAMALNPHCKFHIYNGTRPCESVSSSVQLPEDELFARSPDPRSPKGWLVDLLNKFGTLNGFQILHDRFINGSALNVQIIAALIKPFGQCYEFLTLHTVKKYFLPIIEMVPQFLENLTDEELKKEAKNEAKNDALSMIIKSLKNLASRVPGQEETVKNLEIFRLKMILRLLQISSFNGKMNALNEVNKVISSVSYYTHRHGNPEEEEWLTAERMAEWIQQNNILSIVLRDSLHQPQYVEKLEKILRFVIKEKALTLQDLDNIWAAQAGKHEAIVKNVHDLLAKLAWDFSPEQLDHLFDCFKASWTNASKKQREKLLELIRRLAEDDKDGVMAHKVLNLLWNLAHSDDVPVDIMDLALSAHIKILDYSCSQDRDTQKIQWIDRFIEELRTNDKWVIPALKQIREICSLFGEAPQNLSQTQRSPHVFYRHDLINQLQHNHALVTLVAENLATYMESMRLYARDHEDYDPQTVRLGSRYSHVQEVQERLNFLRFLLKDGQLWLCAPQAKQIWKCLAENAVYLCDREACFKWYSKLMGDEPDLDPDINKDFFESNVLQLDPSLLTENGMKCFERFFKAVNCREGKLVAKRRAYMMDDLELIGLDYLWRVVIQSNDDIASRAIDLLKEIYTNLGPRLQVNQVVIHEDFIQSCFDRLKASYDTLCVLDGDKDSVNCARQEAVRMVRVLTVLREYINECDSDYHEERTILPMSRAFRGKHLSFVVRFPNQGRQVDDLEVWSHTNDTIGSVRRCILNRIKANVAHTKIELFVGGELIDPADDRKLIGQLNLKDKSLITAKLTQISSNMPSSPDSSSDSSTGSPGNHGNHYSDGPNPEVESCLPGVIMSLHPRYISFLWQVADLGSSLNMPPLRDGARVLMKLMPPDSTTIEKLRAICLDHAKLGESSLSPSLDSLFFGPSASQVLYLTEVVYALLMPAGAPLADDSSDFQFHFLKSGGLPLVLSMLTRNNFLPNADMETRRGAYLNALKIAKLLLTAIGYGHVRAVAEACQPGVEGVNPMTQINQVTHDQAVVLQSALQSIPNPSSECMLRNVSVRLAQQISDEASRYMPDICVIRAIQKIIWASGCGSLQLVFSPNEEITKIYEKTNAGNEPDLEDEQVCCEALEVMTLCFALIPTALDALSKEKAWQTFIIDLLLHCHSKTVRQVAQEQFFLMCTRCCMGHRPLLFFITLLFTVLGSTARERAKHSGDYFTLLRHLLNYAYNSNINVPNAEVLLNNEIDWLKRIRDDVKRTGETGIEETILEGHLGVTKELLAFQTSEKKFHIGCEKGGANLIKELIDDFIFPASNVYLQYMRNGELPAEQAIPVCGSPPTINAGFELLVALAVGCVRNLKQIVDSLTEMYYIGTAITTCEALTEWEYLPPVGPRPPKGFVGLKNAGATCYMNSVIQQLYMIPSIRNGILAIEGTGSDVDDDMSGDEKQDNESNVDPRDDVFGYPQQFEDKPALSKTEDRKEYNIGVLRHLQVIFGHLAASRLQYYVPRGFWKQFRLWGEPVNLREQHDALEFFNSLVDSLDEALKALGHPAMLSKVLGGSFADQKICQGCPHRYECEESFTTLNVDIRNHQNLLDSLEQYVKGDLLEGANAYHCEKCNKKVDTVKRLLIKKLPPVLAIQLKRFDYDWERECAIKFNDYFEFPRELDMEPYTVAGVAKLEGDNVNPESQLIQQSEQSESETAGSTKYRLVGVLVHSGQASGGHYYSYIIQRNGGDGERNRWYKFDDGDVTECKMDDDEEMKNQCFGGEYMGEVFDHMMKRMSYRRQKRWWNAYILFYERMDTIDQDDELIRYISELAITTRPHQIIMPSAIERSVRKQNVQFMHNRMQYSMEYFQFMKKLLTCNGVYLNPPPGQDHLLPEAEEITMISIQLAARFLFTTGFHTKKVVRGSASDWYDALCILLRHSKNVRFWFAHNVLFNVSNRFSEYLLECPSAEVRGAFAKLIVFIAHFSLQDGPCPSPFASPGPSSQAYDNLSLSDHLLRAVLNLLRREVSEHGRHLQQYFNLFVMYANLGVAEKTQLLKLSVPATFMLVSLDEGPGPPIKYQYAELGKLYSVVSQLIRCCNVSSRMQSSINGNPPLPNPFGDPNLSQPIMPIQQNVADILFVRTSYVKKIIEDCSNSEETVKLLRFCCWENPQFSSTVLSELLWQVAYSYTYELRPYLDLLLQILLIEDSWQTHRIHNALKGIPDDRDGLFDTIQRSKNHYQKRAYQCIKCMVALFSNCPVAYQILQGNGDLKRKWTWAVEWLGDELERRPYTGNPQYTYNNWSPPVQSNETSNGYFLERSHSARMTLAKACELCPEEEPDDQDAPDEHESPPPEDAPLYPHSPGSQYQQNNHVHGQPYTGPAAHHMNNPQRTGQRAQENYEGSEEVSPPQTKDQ
Summary of the method: as §1

UniProt O00487 = molecular target: UniProt O00487
Sequence of UniProt O00487 (O00487 whole entry): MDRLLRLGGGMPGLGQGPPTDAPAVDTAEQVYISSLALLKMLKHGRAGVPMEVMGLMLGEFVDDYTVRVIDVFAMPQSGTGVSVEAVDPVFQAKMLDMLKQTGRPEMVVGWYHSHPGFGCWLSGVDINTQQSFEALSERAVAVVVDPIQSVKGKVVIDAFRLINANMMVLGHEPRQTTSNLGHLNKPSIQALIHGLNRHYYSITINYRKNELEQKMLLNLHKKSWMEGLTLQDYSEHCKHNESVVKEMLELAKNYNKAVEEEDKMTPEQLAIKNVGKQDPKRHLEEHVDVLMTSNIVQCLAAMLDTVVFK
Summary of the method: as §1

| SMILES | log2 ratio of Biotin-Ahx-Ub-VS probe labelling (USP42) | log2 ratio of Biotin-Ahx-Ub-VS probe labelling (USP46) | log2 ratio of Biotin-Ahx-Ub-VS probe labelling (USP47) | log2 ratio of Biotin-Ahx-Ub-VS probe labelling (USP48) | log2 ratio of Biotin-Ahx-Ub-VS probe labelling (USP5) | log2 ratio of Biotin-Ahx-Ub-VS probe labelling (USP54) | log2 ratio of Biotin-Ahx-Ub-VS probe labelling (USP7) | log2 ratio of Biotin-Ahx-Ub-VS probe labelling (USP8) | log2 ratio of Biotin-Ahx-Ub-VS probe labelling (USP9X) | log2 ratio of Biotin-Ahx-Ub-VS probe labelling (UniProt O00487) |
| --- | --- | --- | --- | --- | --- | --- | --- | --- | --- | --- |
| O=C(CCl)N[C@H]1CC[C@@H](CO)CC1 | 0.163 | -0.593 | -0.113 | -0.534 | -0.644 | 1 | -0.752 | -0.969 | -0.905 | -0.163 |
| Cc1noc(N2CCN(C(=O)CCl)CC2)n1.Cl | 0.0551 | -0.0466 | -0.329 | 0.0849 | 0.492 | 0.167 | -0.27 | -0.307 | -0.318 | 0.0199 |
| NC(=O)C1CCCCN1C(=O)CCl (stereo not given) | -0.0547 | 0.025 | -0.299 | -1.03 (active) | 0.371 | 0.325 | -0.76 | -0.26 | -0.213 | -0.0664 |
